# In the supplement of paper PMC12669032:
# A number with no mark means an inactive call.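 Rule for the calls: active = AUC reduced over 20% with Padj below 0.05 in at least 2 of 3 replicates; inactive = otherwise.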
# Assays:
# Test in all cases: growth AUC relative to DMSO control (median of replicates) (fraction); higher = more growth (less inhibition), active = hit call of the paper
# Settings in all cases: 20 µM; 24 h
# Coprococcus comes = test system: Coprococcus comes
# Method in brief: (§1)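 Gut bacterial monocultures were grown anaerobically at 37 °C in mGAM, starting at OD600 0.05, with 20 µM compound (1% DMSO) in round-bottom 96-well plates under pierced gas-permeable seals. OD600 was read hourly for 24 h. Area under the growth curve (minimum OD set to 0) was normalised to the plate median of DMSO controls, or to row and column medians on the industrial chemical plate. The value is the median of three biological replicates grown on separate days.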
# Escherichia coli ED1a = test system: Escherichia coli ED1a
# Method in brief: as §1
# Escherichia coli IAI1 = test system: Escherichia coli IAI1
# Method in brief: as §1
# Eubacterium rectale = test system: Eubacterium rectale
# Method in brief: as §1
# [1] = test system: Fusobacterium nucleatum subsp. animalis
# Method in brief: as §1
# Lactobacillus gasseri = test system: Lactobacillus gasseri
# Method in brief: as §1
# Lactobacillus paracasei = test system: Lactobacillus paracasei
# Method in brief: as §1
# Odoribacter splanchnicus = test system: Odoribacter splanchnicus
# Method in brief: as §1
# [2] = test system: Parabacteroides distasonis
# Method in brief: as §1
# Parabacteroides merdae = test system: Parabacteroides merdae
# Method in brief: as §1
# Roseburia intestinalis = test system: Roseburia intestinalis
# Method in brief: as §1
# Streptococcus salivarius = test system: Streptococcus salivarius
# Method in brief: as §1
SMILES,growth AUC (Coprococcus comes),growth AUC (Escherichia coli ED1a),growth AUC (Escherichia coli IAI1),growth AUC (Eubacterium rectale),growth AUC [1],growth AUC (Lactobacillus gasseri),growth AUC (Lactobacillus paracasei),growth AUC (Odoribacter splanchnicus),growth AUC [2],growth AUC (Parabacteroides merdae),growth AUC (Roseburia intestinalis),growth AUC (Streptococcus salivarius)
CCOC(=O)CSc1nc(C(C)(C)C)nn1C(=O)N(C)C,0.985,0.961,0.947,1.05,0.918,0.91,0.956,0.948,0.896,0.947,0.913,0.957
Cc1cc(C)c(C2=C(O)C3(CCCC3)OC2=O)c(C)c1,0.981,0.997,1.01,0.996,0.947,1.09,1.02,0.563 (active),0.622 (active),1,1.02,0.985
Nc1ccc(O)cc1,1.01,1.06,1.01,1.12,1.12,1.08,1.08,1.05,0.954,1.04,1.01,0.947
COc1cc(OC)nc(NC(=O)NS(=O)(=O)Nc2ccccc2C(=O)N(C)C)n1,0.994,0.981,0.992,0.972,0.94,1.03,0.939,0.997,1.03,1.02,0.981,0.99
Cc1cc(C)cc(O)c1,1.02,0.953,0.984,0.95,0.923,1.01,0.958,0.988,1.01,0.988,1.03,1.03
CCOC(=O)Cn1c(=O)sc2cccc(Cl)c21,0.959,1.01,0.957,0.996,0.994,1.04,0.993,0.979,1.07,0.98,0.968,0.961
CCOC(=O)[C@@H](C)Oc1ccc(Oc2nc3ccc(Cl)cc3o2)cc1,1.01,1.03,1,0.876,1.02,0.991,1.03,1.09,0.999,0.971,0.975,1.05
CP(=O)(O)CCC(=O)O,0.993,0.973,0.999,0.804,0.999,1.14,0.999,1.04,0.974,0.993,1.03,0.987
CC(C)N(C(=O)C(=O)O)c1ccc(F)cc1,0.985,1.03,1.02,1.05,1.18,1.05,1,1.04,1,1.01,0.998,1.05
Oc1ccccc1O,0.993,0.994,1.01,1,1.01,1,0.995,1.08,1.02,1,1.1,0.987
CN(C)C(=O)NC1CCCCCCC1,1.03,0.999,0.998,1.06,1.04,1.04,0.978,0.948,1.02,1.01,1.08,1.05
Cn1cc(C(=O)Nc2ccccc2-c2cc(F)c(F)c(F)c2)c(C(F)F)n1,0.97,0.985,0.987,0.937,0.873,0.995,0.943,0.964,0.916,0.937,0.997,0.966
COC(=O)c1ccc(I)cc1S(=O)(=O)[N-]C(=O)Nc1nc(C)nc(OC)n1.[Na+],0.947,1.02,0.948,1.07,1.14,0.919,0.969,1.07,0.95,1.01,0.934,0.948
CC(C)(NC(=O)C(Br)C(C)(C)C)c1ccccc1 (stereo not given),0.959,1.01,0.983,0.889,0.895,1.12,0.895,0.983,0.97,0.95,0.964,0.96
CCc1nc2ncnn2c(N)c1CCCCCC(=O)O.Cl,1.03,1.02,1.04,1.11,1.14,1.08,0.977,1.04,0.99,1.06,0.955,1.02
CC1COc2ccccc2N1C(=O)C(Cl)Cl (stereo not given),0.887,0.985,0.973,0.989,0.688,0.903,1.11,0.979,0.931,0.95,0.92,0.944
CCCCOC(=O)[C@@H](C)Oc1ccc(Oc2ccc(C(F)(F)F)cn2)cc1,0.961,0.989,0.997,0.918,0.789,0.915,0.993,0.977,0.844,0.96,0.973,0.969
C#CCOC(=O)[C@@H](C)Oc1ccc(Oc2ncc(Cl)cc2F)cc1,0.978,1.01,0.987,0.982,0.903,0.962,0.997,0.982,1,0.979,1.06,0.959
CSc1nnc(C(C)(C)C)c(=O)n1/N=C/C(C)C,1.02,1.04,0.979,1.1,1.08,1.08,1.03,0.96,1.03,1.02,1.07,1
CC(C)OC(=O)c1cc(C(=O)OC(C)C)cc([N+](=O)[O-])c1,0.97,0.998,0.988,0.972,0.98,0.968,0.964,1.06,0.963,0.921,0.974,0.992
CN(C)C(N)=O,0.993,1.01,0.953,0.967,1.01,0.983,1.03,1.03,0.968,1.01,0.996,1.02
CN1CCC[C@H]1c1cccnc1,0.984,0.99,1.01,0.978,0.98,0.941,0.991,0.989,1.02,0.993,0.933,0.949
CN(C)C(=O)SCCCCOc1ccccc1,0.968,0.98,0.962,1.12,0.958,1.01,0.975,0.981,0.938,0.961,0.998,0.99
CCCCC(CC)COC(=O)COc1cc(Cl)c(Cl)cc1Cl (stereo not given),0.976,0.99,1.03,0.903,0.9,1.06,1.05,0.998,0.965,0.937,0.966,1
CC(C)CCCCCOC(=O)C(C)Oc1ccc(Cl)cc1Cl (stereo not given),1.01,0.979,1.02,1.21,1.06,0.817,0.962,0.814,0.925,0.9,1.03,0.982

SMILES,growth AUC (Coprococcus comes),growth AUC (Escherichia coli ED1a),growth AUC (Escherichia coli IAI1),growth AUC (Eubacterium rectale),growth AUC [1],growth AUC (Lactobacillus gasseri),growth AUC (Lactobacillus paracasei),growth AUC (Odoribacter splanchnicus),growth AUC [2],growth AUC (Parabacteroides merdae),growth AUC (Roseburia intestinalis),growth AUC (Streptococcus salivarius)
CCCCCCCC/C=C\CCCCCCCCCCCCC,1,0.987,1.03,0.946,0.961,1.08,0.875,0.968,1.01,0.991,1.07,1.03
CCNc1nc(N)nc(Cl)n1,0.995,1,1,1.02,1.04,0.933,0.891,1.02,1.02,1.02,1.01,1.03
CCN(CC)C(=O)SCc1ccccc1Cl,1.01,1.04,1,0.939,0.964,1.1,0.994,1.12,0.92,0.95,1.01,1.02
C#CCOc1cc(-n2nc(C(C)(C)C)oc2=O)c(Cl)cc1Cl,0.991,0.971,0.996,1.09,0.926,0.831,0.958,0.904,0.392 (active),0.951,0.909,0.963
N#Cc1ccc(CC(=NNC(=O)Nc2ccc(OC(F)(F)F)cc2)c2cccc(C(F)(F)F)c2)cc1 (mixture of isomers),0.991,0.986,1.02,0.963,1.12,1.15,0.959,1.02,0.999,0.936,0.954,1.02
COC(=O)c1c(Cl)ccc(Cl)c1OC,1.04,1.04,1.03,0.969,0.968,0.979,0.921,1.04,1.05,1.01,0.982,1.04
CNC(=O)Nc1nc2ccccc2s1,1.01,0.999,0.984,1.03,1,0.944,0.953,1.05,0.984,1.03,0.983,0.965
CCOC(=O)c1nc(C(Cl)(Cl)Cl)n(-c2ccc(Cl)cc2Cl)n1,0.946,1,1.01,0.961,0.995,1.02,1,1,0.899,0.965,0.949,0.992
CCNc1nc(NC(C)(C)C)nc(OC)n1,1.03,1.04,1.03,1.06,1.01,1.03,1.01,1.07,1.07,0.99,1.05,1
CON(C(=O)c1cc(C)oc1C)C1CCCCC1,0.992,1.01,0.968,1,1.03,1.05,0.991,1.02,1.05,0.982,1.09,0.989
NC(=O)C1CO1 (stereo not given),0.93,0.957,0.946,0.989,0.923,0.995,1.02,0.949,0.895,0.946,0.855,1.01
COC(=O)Nc1ccc(Cl)c(Cl)c1,0.987,0.999,0.939,0.973,0.926,1.15,1.08,0.974,0.986,0.956,1,0.918
Cc1nn(C)c(OCC(=O)c2ccccc2)c1C(=O)c1ccc(Cl)cc1Cl,1.02,0.995,1,1.04,1.02,1.02,0.991,0.961,0.674 (active),0.926,0.981,1.01
COC(=O)c1ccccc1S(=O)(=O)NC(=O)n1nc(OCC(C)O)n(C)c1=O (stereo not given),0.991,0.99,0.991,1.08,1.02,1.01,1.03,0.943,1.03,0.996,1.01,1
O=[N+]([O-])c1ccc2c(c1)Cc1ccccc1-2,0.98,0.984,0.989,1.07,0.897,1.03,0.998,0.982,1.1,0.992,1.01,0.988
CC(C)N(C(=O)CS(=O)(=O)[O-])c1ccccc1.[Na+],0.982,0.978,0.988,1.07,1.09,0.948,1,0.981,0.96,1,1.02,0.997
CCc1cccc(CC)c1N(COC)C(=O)C(=O)O,0.981,1.05,0.999,0.948,1.04,0.999,1,1.01,1.02,0.991,1,1.02
COC1CCC2(CC1)NC(=O)C(O)(c1cc(C)ccc1C)C2=O (stereo not given),1.03,1.01,1.02,1.1,1.16,1.02,1.06,1.06,1.02,1.06,1.01,1.01
COc1nc(NC(=O)NS(=O)(=O)c2ccccc2C(F)(F)F)nc(C(F)(F)F)n1,1.01,0.99,1,0.979,0.988,0.899,0.986,1.06,0.996,0.964,0.993,1.02
CCc1cccc(C)c1NC(=O)CS(=O)(=O)[O-].[Na+],0.996,0.954,0.983,0.974,0.945,1.04,0.949,1.01,1.02,0.989,1,1.01
CCNC(=O)[C@@H](C)OC(=O)Nc1ccccc1,1.04,1.01,1.01,1.01,1.05,1.18,0.941,0.955,1.08,1.04,1.14,1.02
CC(C)c1nn(C(=O)NC(C)(C)C)c(=O)n1N,1.02,1.02,1.02,0.971,0.994,1.07,1.02,1,1,1.02,1.02,1.01
Cc1cc(N(C)C)nc(Cl)n1,0.97,1.02,0.992,1.06,1.11,0.947,0.99,0.998,1.03,0.998,1.01,1.04
CCCCOC(=O)C(C)Oc1ccc(Oc2ccc(C(F)(F)F)cn2)cc1 (stereo not given),0.987,1.02,1.01,1.09,0.997,0.914,0.985,1.02,0.768,0.961,0.932,0.974
CCc1cc(C(=O)O)cc(CC)c1C1C(=O)N2CCOCCN2C1=O,1,1.02,1.02,1.01,1.11,1.11,1.04,1.13,0.99,1.04,0.952,1
